From PubChem BioAssay (NCATS) come the findings set out here.

Inconclusive results are not listed. Active and inactive are the calls of the source. Unless noted, calls follow the shape of the dose curve; as a rule, active = well fitted curve in the direction sought with a large enough effect; inconclusive = small, poorly fitted or top-dose-only effect, or another doubt; inactive = no such curve, though single readings can be large; an effect the other way counts as inactive or inconclusive.

Experiment [1] addresses Thyrotropin receptor (Homo sapiens) (UniProt P16473). As to the kind of experiment: qHTS Assay for Antagonists of the Thyroid Stimulating Hormone Receptor (AID 488980). Also: series mostly up to about 58 µM; 0% is about no effect. In a few lines: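 TSHR-transfected HEK293 cells (2000/well) in HEPES-buffered HBSS with 70 uM RO 20-1724 were stimulated with 4 nM TSH (EC80, final) in the presence of compound. cAMP was measured by HTRF competition after lysis and 30 min at RT.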
(In general: qHTS replaces the single test concentration by a dilution series.)

Experiment [2] has as its target D(1A) dopamine receptor (Homo sapiens) (UniProt P21728). Put plainly: HTS Assay for Allosteric Agonists of the Human D1 Dopamine Receptor: Primary Screen for Agonists (AID 488981). Also: 0% is about no effect. In a few lines: (§1)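 Tetracycline-induced HEK293 T-REx cells force-coupled to calcium signalling were incubated overnight at 30 C and dye-loaded at room temperature. Calcium flux over 180 s after compound addition flagged agonists; a further 180 s read after EC20 dopamine flagged potentiators.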

Experiment [3] shares this target. Put plainly: HTS Assay for Allosteric Agonists of the Human D1 Dopamine Receptor: Primary Screen for Potentiators (AID 488982). Also: potency is read from the fitted curve at half-maximal effect. The gist of the method:
as §1

Experiment [4] in a line: Validation screen for small molecules that induce genotoxicity in human embryonic kidney (HEK293T) cells expressing luciferase-tagged ELG1 (AID 493106). Also: 0% is about no effect. In a few lines: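 In this validation screen, increased ELG1-luciferase signal flags compounds causing genetic stress. HEK293T reporter cells are treated 16 hr (37 °C, 5% CO2), developed with ONE-Glo for 30 min at room temperature, and imaged on a CCD-based reader.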

The target in experiment [5] is ATPase family AAA domain-containing protein 5 (Homo sapiens) (UniProt Q96QE3). As to the kind of experiment: Validation screen for small molecules that inhibit ELG1-dependent DNA repair in human embryonic kidney (HEK293T) cells expressing luciferase-tagged ELG1 (AID 493107).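 Also: cells co-treated with the DNA-damaging agent 5-fluorouridine alongside compound; series mostly up to about 46 µM; % is scaled to controls: 0 for no effect and ±100 for the full control effect; inhibitors lower the ELG1-luciferase luminescence signal; nearly all actives have a fitted effect of over 70% in size.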 The gist of the method:
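Compounds reducing 5-fluorouridine-driven ELG1-luciferase signal in HEK293T cells were scored; exposure lasted 16 hr at 37 °C with luminescence detected via ONE-Glo.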

In experiment [6] the target is Thyrotropin-releasing hormone receptor (Homo sapiens) (UniProt P34981). As to the kind of experiment: qHTS for Small Molecule Agonists and Allosteric Enhancers of Human TRH Receptor: Validation Screen for Agonists (AID 493127;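 active = calcium activation more than 3 SD above the typical response in the agonist read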;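 also: intracellular calcium rise by fluo-8 fluorescence before TRH EC20 addition; 0% is about no effect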). The settings on record: TRH receptor agonist cell assay; at 2 µM; stronger effect = higher value. The gist of the method:
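Kinetic fluorescence assay of agonist-induced calcium release: overnight-plated TRHR cells, room-temperature fluo-8 loading, baseline then compound addition with per-second reads.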

The nature of experiment [7]: Nrf2 qHTS screen for inhibitors: Validation (AID 493153; active = well fitted inhibition curve with a large enough effect in the main read-out, with a control signal flat, not every such curve was filed as active; also: potency is read from the fitted curve at half-maximal effect). The settings on record: Potency: luciferase luminescence; viability change: measured here: cytotoxicity max response. In a few lines: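 In this counterscreened reporter format, each well gives two signals: CellTiter-Fluor fluorescence for cytotoxicity and ARE-luciferase luminescence for Nrf2 function. A549 ARE_Fluc cells in 5% FBS OPTI-MEM were exposed to compound titrations for 18-24 h.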

Experiment [8] addresses Tyrosyl-DNA phosphodiesterase 1 (Homo sapiens) (UniProt Q9NUW8). As to the kind of experiment: Confirmation Assay for Inhibitors of Tyrosyl-DNA Phosphodiesterase (TDP1) (AID 489007). Also: potency is read from the fitted curve at half-maximal effect; nearly all actives have a fitted effect of over 40% in size. The settings on record: recombinant human TDP1 enzymatic activity, dose-response. The gist of the method: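 Loss of AlphaScreen signal reports Tdp1 cleavage of a dual-labelled DNA substrate. Conditions: 1 nM E. coli-derived enzyme, 15 nM substrate, 15 min compound preincubation, 5 min reaction, 10 min bead incubation, all at room temperature.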

In experiment [9] the target is D(1A) dopamine receptor (Homo sapiens) (UniProt P21728). Put plainly: HTS Assay for Allosteric Agonists of the Human D1 Dopamine Receptor: Primary Screen for Antagonists (AID 488983).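 Also: calcium flux response to an EC80 dopamine challenge measured with no-wash dye; nearly all actives have a fitted effect of over 65% in size.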 Also: potency is read from the fitted curve at half-maximal effect. In a few lines: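 In this primary screen, compounds are applied to calcium-dye-loaded HEK293 T-REx cells with force-coupled D1 expression induced overnight at 30 C. An EC80 of dopamine follows the 180 s compound phase, and calcium is monitored for a further 180 s.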
D(1A) dopamine receptor (Homo sapiens), sequence (P21728 whole entry, looked up): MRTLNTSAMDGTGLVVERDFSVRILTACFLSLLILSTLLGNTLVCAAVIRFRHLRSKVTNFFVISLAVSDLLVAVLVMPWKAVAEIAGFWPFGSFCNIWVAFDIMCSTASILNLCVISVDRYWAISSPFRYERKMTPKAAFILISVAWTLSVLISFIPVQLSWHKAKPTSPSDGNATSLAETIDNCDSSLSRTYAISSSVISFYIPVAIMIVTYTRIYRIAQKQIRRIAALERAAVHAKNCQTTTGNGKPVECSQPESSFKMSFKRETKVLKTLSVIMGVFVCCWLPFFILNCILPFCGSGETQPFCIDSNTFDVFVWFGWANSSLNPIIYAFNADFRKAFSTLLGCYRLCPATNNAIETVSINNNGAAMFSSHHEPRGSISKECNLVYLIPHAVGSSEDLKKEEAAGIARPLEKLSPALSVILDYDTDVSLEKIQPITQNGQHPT

Thyrotropin-releasing hormone receptor (Homo sapiens), sequence (P34981 whole entry, looked up): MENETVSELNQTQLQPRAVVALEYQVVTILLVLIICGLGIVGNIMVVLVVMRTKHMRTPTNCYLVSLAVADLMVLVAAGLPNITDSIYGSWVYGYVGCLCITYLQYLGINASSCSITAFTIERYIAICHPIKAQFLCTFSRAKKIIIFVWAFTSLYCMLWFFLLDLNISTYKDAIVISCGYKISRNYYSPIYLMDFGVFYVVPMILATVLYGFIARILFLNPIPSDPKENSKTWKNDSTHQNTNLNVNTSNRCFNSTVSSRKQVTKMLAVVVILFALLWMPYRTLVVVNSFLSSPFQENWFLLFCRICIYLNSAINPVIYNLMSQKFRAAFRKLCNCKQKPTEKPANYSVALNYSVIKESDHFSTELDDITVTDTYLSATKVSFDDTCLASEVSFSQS
ATPase family AAA domain-containing protein 5 (Homo sapiens), sequence (Q96QE3 whole entry, looked up, the tested form may be a part): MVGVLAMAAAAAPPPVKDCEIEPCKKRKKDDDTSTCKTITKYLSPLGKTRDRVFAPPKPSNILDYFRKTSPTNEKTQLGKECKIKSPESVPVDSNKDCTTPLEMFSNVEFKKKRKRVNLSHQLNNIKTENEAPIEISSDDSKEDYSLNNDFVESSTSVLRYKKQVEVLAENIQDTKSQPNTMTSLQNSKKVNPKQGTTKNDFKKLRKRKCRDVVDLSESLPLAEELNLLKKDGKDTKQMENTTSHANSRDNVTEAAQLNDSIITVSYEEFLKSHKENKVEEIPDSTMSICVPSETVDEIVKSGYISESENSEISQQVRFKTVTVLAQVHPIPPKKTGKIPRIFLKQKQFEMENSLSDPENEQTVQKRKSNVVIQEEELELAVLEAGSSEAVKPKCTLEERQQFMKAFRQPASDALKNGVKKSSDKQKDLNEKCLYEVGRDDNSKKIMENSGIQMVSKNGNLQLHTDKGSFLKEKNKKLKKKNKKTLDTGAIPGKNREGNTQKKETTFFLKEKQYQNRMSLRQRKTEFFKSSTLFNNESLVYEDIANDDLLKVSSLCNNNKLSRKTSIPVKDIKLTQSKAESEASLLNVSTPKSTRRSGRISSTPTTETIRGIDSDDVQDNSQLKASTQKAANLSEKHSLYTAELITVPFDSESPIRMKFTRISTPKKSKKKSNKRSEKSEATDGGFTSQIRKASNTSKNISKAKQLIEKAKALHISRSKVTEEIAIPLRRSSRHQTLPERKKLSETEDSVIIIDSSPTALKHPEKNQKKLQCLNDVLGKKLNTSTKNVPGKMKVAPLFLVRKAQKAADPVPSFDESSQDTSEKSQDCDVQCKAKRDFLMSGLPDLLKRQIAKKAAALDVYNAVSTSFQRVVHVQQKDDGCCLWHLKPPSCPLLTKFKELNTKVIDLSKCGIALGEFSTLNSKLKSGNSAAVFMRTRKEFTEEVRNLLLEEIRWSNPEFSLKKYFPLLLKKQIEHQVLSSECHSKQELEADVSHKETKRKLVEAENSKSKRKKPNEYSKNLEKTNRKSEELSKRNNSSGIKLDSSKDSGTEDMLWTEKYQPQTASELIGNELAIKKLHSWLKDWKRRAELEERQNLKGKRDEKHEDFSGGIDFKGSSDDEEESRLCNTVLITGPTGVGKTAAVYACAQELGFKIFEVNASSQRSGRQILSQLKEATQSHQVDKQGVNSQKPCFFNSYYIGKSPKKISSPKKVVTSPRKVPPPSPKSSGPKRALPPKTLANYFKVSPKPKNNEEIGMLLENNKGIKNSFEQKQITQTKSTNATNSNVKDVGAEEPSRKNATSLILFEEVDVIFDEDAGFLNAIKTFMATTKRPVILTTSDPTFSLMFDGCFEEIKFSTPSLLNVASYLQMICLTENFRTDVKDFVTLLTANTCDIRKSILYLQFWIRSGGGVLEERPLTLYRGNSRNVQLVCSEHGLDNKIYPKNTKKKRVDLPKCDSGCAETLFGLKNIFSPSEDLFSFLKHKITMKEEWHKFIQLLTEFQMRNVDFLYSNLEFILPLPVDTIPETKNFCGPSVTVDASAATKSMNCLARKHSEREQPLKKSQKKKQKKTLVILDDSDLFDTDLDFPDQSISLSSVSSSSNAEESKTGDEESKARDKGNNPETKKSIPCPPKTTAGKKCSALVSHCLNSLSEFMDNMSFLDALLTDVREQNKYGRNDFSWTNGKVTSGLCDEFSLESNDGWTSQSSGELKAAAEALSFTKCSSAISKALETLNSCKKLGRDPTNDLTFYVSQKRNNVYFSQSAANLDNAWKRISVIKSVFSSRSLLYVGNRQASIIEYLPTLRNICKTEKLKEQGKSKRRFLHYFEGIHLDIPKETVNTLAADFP
Thyrotropin receptor (Homo sapiens), sequence (P16473 whole entry, looked up): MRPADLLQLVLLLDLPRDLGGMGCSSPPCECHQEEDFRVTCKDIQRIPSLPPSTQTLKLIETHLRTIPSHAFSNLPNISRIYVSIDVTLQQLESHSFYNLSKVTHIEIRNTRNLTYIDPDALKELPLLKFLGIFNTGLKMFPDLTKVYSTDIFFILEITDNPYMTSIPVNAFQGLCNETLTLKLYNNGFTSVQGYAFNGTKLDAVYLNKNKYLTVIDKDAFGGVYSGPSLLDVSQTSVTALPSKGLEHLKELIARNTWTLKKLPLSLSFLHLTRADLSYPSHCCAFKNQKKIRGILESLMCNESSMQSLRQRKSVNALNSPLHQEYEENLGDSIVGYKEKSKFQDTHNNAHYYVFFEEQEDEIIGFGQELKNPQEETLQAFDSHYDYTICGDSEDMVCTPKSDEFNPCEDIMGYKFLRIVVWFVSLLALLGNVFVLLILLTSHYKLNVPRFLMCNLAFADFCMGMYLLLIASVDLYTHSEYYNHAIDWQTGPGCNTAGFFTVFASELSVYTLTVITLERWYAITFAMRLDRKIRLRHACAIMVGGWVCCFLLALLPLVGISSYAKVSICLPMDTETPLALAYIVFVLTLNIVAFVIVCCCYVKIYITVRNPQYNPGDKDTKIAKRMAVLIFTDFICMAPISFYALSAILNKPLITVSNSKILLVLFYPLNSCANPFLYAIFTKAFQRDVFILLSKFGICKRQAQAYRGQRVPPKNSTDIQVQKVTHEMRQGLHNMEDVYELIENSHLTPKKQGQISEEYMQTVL
Tyrosyl-DNA phosphodiesterase 1 (Homo sapiens), sequence (Q9NUW8 whole entry, looked up): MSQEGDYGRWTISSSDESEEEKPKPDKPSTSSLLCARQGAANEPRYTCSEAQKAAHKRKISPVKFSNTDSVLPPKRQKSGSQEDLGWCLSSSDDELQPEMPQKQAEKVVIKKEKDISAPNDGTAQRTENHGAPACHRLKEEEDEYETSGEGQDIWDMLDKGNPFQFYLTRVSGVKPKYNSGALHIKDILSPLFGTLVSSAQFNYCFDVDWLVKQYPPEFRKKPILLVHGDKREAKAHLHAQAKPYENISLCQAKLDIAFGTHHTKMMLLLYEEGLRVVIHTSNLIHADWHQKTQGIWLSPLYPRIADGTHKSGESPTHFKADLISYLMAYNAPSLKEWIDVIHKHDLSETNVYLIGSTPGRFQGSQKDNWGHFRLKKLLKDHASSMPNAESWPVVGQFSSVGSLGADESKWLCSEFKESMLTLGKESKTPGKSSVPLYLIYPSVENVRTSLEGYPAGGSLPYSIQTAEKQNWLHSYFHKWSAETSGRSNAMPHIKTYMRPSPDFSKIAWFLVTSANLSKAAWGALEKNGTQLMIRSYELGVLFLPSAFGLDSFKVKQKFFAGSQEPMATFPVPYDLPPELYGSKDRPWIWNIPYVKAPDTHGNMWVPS

`O=C1C2C=CC=CC2=NC(=S)N1CCN1CCC(=C(c2ccc(F)cc2)c2ccc(F)cc2)CC1` (centres undefined): the compound was called inactive in experiment [1]. Further, the Potency result in experiment [2], in experiment [3], in [4], in experiment [5] and in experiment [7] was “inactive” throughout. In addition, in [6], the activation was -4.38% (inactive). In experiment [7], the viability change was 6.28%.

As for `NCCCNCCCCNCCCN`, in experiment [1], the compound was called inactive. The Potency entry in [2], in [3], in experiment [4], in [5] and in [7] was “inactive” in each case. The activation in experiment [6] was 0.688% (inactive). For the same compound, the viability change in experiment [7] is -11.3%.

For the compound `NC(=O)c1cc[n+](CC2=C(C(=O)O)N3C(=O)[C@@H](NC(=O)[C@@H](c4ccccc4)S(=O)(=O)[O-])[C@H]3SC2)cc1`, in experiment [1], the call was inactive. Further, the Potency entry in experiment [2], in experiment [3], in experiment [4], in [5] and in experiment [7] was “inactive” each time. In addition, the Potency in [8] is 4.47 µM (active). Besides, in experiment [6], the activation was 13.1% (inactive). In addition, the viability change in experiment [7] turned out to be 3.59%.

Consider `CNC(=O)c1cc2c(cn1)[nH]c1ccccc12`, for which the compound was called inactive in experiment [1]. Also, the Potency result in experiment [2], in experiment [3], in [9] and in experiment [7] was “inactive” in each case. For the same compound, in experiment [6], the activation was 0.75% (inactive). The viability change in [7] was -3.36%.

Take `COc1ccccc1N1CCN(CCCNc2c(C)c(=O)n(C)c(=O)n2C)CC1`: the call in experiment [1] was inactive. The Potency entry in experiment [2], in experiment [3], in [4], in experiment [5] and in [7] was “inactive” each time. In [6], the activation was 0.0625% (inactive). In addition, the viability change in [7] was found to be 3.58%.

As to `CCN(c1nc(N)c(C(=O)N=C(N)N)nc1Cl)C(C)C`, in experiment [1], the compound was called inactive. Also, the Potency result in [2], in experiment [3], in experiment [4], in experiment [5] and in [7] was “inactive” throughout. The activation in experiment [6] was 2.31% (inactive). Moreover, in experiment [7], the viability change was -6.66%.

As to `CCCc1c(-c2ccc(O)cc2)nn(-c2ccc(O)cc2)c1-c1ccc(O)cc1`, the compound was called inactive in [1]. Further, the Potency result in experiment [2], in experiment [3], in experiment [4], in experiment [5] and in [7] was “inactive” each time. The activation in experiment [6] was 2.12% (inactive). Moreover, the viability change in experiment [7] was -5.33%.

Consider `NC(N)=N[C@@H](CCC(=O)O)C(=O)O`, for which the compound was classed as inactive in [1]. The Potency result in [2], in experiment [3], in [4], in experiment [5] and in [7] was “inactive” throughout. The activation in experiment [6] is 0.0625% (inactive). For the same compound, the viability change in experiment [7] was 6.59%.

Turning to `CO/N=C(\C(=O)N[C@@H]1C(=O)N2C(C(=O)O)=C(CSc3nc(=O)c(O)nn3C)CSC12)c1csc(N)n1` (some centres undefined), the call in experiment [1] was inactive. In addition, the Potency entry in [2], in experiment [3], in experiment [4], in [5] and in experiment [7] was “inactive” throughout. Besides, the Potency in [8] was 3.16 µM (active). The activation in experiment [6] was 1.12% (inactive). In addition, in experiment [7], the viability change turned out to be 3.25%.

`CCCOC(=O)c1c(-c2ccccc2)nc(CC)c(C(=O)SCC)c1CCC`: the compound was classed as inactive in experiment [1]. Besides, the Potency entry in [2], in [4], in experiment [5] and in [7] was “inactive” in each case. Further, in experiment [3], the Potency was 2.91 µM (active). Besides, in [6], the activation was 1.31% (inactive). The viability change in experiment [7] is -5.09%.

In the case of `CCCCS(=N)(=O)CC[C@H](N)C(=O)O` (some centres undefined), in experiment [1], the outcome was inactive. For the same compound, the Potency result in experiment [2], in experiment [3], in [9], in experiment [4] and in experiment [7] was “inactive” each time. The viability change in experiment [7] was determined as 0.751%.

For the compound `Cc1nc(N=Nc2cc(S(=O)(=O)O)c3cc([N+](=O)[O-])cc(S(=O)(=O)O)c3c2)c(COP(=O)(O)O)c(C=O)c1O`, the call in [1] was inactive. For the same compound, the Potency entry in experiment [2], in experiment [3], in [4], in [5] and in experiment [7] was “inactive” each time. Further, the activation in experiment [6] was 0.25% (inactive). Besides, the viability change in experiment [7] is -14.8%.

On to `C[C@@]1(C2CCCC2)Cc2cc(OCC(=O)O)c(Cl)c(Cl)c2C1=O`, for which, in [1], the call was inactive. The Potency result in [2], in experiment [3], in [4], in experiment [5] and in [7] was “inactive” in each case. Moreover, the activation in [6] was 1.25% (inactive). Besides, the viability change in [7] was -4.41%.

`NC1C=CC=C(C(=O)O)C1` (centres undefined): the compound was classed as inactive in experiment [1]. Moreover, the Potency result in experiment [2], in [3], in experiment [9], in [5] and in [7] was “inactive” each time. The viability change in experiment [7] was determined as 17.7%.

For the compound `CN[C@H](CC(=O)O)C(=O)O`, in [1], the result was inactive. Also, the Potency entry in experiment [2], in experiment [3], in experiment [4], in [5] and in experiment [7] was “inactive” in each case. In addition, the activation in experiment [6] is 1% (inactive). Further, in [7], the viability change was -4.15%.

Take `CCCc1c(OCCCOc2ccc(OCC(=O)O)cc2)ccc(C(C)=O)c1O`: the compound was called inactive in [1]. In addition, the Potency result in experiment [2], in experiment [3], in experiment [4] and in [5] was “inactive” each time.

`CCCCC[C@H](CC(=O)NO)C(=O)N[C@H](C(=O)N1CCC[C@H]1CO)C(C)C`: the call in experiment [1] was inactive. In addition, the Potency entry in [2], in experiment [3], in experiment [9] and in [4] was “inactive” in each case. The Potency in experiment [7] is 16.4 µM (active). For the same compound, the viability change in experiment [7] turned out to be 2.77%.

For the compound `NC(=Nc1ccccc1)NC(=O)c1nc(Cl)c(N)nc1N`, in experiment [1], the outcome was inactive. Besides, the Potency entry in experiment [2], in experiment [3] and in experiment [7] was “inactive” each time. The Potency in experiment [9] was 12.6 µM (active). Moreover, in experiment [6], the activation is 0.312% (inactive). Also, the viability change in experiment [7] is -16.8%.

For `O=c1cc(O)cc(/C=C/c2ccc(O)c(O)c2)o1`, in [1], the compound was classed as inactive. Further, the Potency entry in [2], in experiment [3], in experiment [4], in experiment [5] and in [7] was “inactive” in each case. In experiment [6], the activation was -0.438% (inactive). In addition, the viability change in [7] was -8.55%.

Regarding `NC1CCN(O)C1=O` (centres undefined), the compound was called inactive in [1]. In addition, the Potency entry in experiment [2], in experiment [3], in experiment [9], in experiment [4] and in experiment [7] was “inactive” each time. Moreover, in [6], the activation was 0.875% (inactive). Also, the viability change in experiment [7] was determined as 4.05%.

Consider `O=c1ccc2c(OCCCCc3ccccc3)c3ccoc3cc2o1`, for which the compound was called inactive in experiment [1]. The Potency result in [2], in experiment [3], in experiment [4], in experiment [5] and in experiment [7] was “inactive” throughout. Besides, the activation in [6] was -9.69% (inactive). Moreover, the viability change in experiment [7] turned out to be 4.36%.

With `CCCn1c(=O)c2[nH]c(C3CCCC3)nc2n(CCC)c1=O`, the call in experiment [1] was inactive. The Potency result in experiment [2], in [3], in experiment [9], in experiment [4] and in [7] was “inactive” in each case. The activation in experiment [6] is -3.88% (inactive). Moreover, in experiment [7], the viability change was -6.17%.

In the case of `CC(C)(C)NCC(O)COc1cccc2[nH]c(=O)[nH]c12` (centres undefined), in [1], the call was inactive. Also, the Potency entry in [2], in experiment [3], in experiment [9], in experiment [4] and in experiment [7] was “inactive” in each case. For the same compound, the activation in [6] is 1.12% (inactive). Moreover, the viability change in [7] was -1.12%.

With `COC(=O)C(N)Cc1ccc(Cl)cc1` (centres undefined), the compound was classed as inactive in experiment [1]. The Potency entry in experiment [2], in experiment [3], in experiment [9], in experiment [4] and in [7] was “inactive” throughout. Moreover, the activation in experiment [6] is -2.56% (inactive). Moreover, in experiment [7], the viability change stood at 9.57%.

For the compound `OC[C@H]1O[C@@H](n2cnc3cncnc32)[C@H](O)[C@@H]1O`, the compound was called inactive in experiment [1]. Moreover, the Potency entry in experiment [2], in experiment [3], in [9], in [4] and in experiment [7] was “inactive” in each case. The activation in experiment [6] is 1.44% (inactive). Further, in experiment [7], the viability change turned out to be 10.1%.
